Measurements from PubChem BioAssay AID1347156 (National Center for Advancing Translational Sciences (NCATS), 2019).
Results filed as inconclusive are left out. Active and inactive are the calls of the source. Calls come from the whole dose curve; as a rule, active = well fitted cell-killing curve with a large enough effect; inconclusive = small, poorly fitted or top-dose-only effect; inactive = flat fitted curve, though single readings scatter.

Experiment: DAPI mCherry counterscreen qHTS for Zika virus inhibitors; note: nearly all actives have a fitted effect of over 55% in size
Settings: Vero cells, DAPI nuclear count cytotoxicity, imaging 48-72 h, infected with Zika reporter virus, MOI 1; series mostly up to 32.6 µM; activity change, negative = cell loss: at the top concentration
Summary of the method: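 Vero cells (5,000/well), plated overnight, given compounds then recombinant ZIKV-mCherry at MOI 1 for 48-72 hrs at 37 degrees C; PFA-fixed, Hoechst-stained and imaged; nuclei counted and mCherry-positive cells scored as percent infection.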
% is set by controls: 0 for no effect and ±100 for the full control effect; potency is the fitted concentration of half-maximal effect.

Row | Compound | Potency | activity change, negative = cell loss
1 | O=S(=O)(Nc1cc(Cl)c(Oc2cnc3ccccc3c2)c(Cl)c1)c1ccc(Cl)cc1Cl | 12.6 µM (active) | 
2 | CC(C)C1=CCC(C)(O)C(OC2OC(CO)C(O)C(O)C2O)C1 (stereo not drawn) |  | -8.05% [at 24.2 µM] (inactive)
3 | CC(C)=CCCC1(C)C=Cc2c(O)c3c(c(CC=C(C)C)c2O1)OC12C(=CCCC1C(C)(C)O[C@@]2(C/C=C(\C)C(=O)O)C(=O)O)C3=O (stereo partly drawn) | 15.8 µM (active) | 
4 | CCC(=O)O[C@H]1[C@H](O[C@@H]2[C@@H](C)[C@H](O[C@H]3C[C@@](C)(OC)[C@@H](O)[C@H](C)O3)[C@@H](C)C(=O)O[C@H](CC)[C@@](C)(O)[C@H](O)[C@@H](C)C(=O)[C@H](C)C[C@@]2(C)O)O[C@H](C)C[C@@H]1N(C)C | 35.5 µM (active) | 
5 | COC(=O)c1ccc([C@H]2Nc3ccc(S(=O)(=O)Nc4ccc(C)cc4)cc3[C@H]3C=CC[C@H]32)cc1 |  | -12.5% (inactive)
6 | O=C(O)c1ccccc1Nc1cccc(OCc2ccc3ccccc3n2)c1 | 31.6 µM (active) | 
7 | Cc1cc(C)c2c(c1)C(N(Cc1cc(C(F)(F)F)cc(C(F)(F)F)c1)c1nnn(C)n1)CCCN2CC1CCC(C(=O)O)CC1 (stereo not drawn) | 35.5 µM (active) | 
8 | O=C(O)CCc1ccc(-c2ccc(Cl)cc2)n1-c1cccc(C(F)(F)F)c1 | 25.1 µM (active) | 
9 | COc1cc(-c2ccc(N=Nc3ccc4c(S(=O)(=O)O)cc(S(=O)(=O)O)c(N)c4c3O)c(OC)c2)ccc1N=Nc1ccc2c(S(=O)(=O)O)cc(S(=O)(=O)O)c(N)c2c1O |  | -13.8% (inactive)
10 | Cc1cccc(C)c1-n1c(SCC(=O)Nc2ccc(C(=O)O)cc2)nnc1-c1cccc([S+](=O)([O-])N2CCCC2)c1 |  | -4.71% (inactive)
11 | O=c1cc(-c2ccccc2)oc2cc(O)c(O)c(O)c12 |  | -18.4% (inactive)
12 | COc1ccc(-c2ccccc2)cc1NS(=O)(=O)c1cc(Cl)cc(Cl)c1O | 11.2 µM (active) | 
13 | CCOc1ccc(-c2cc(NC(=O)c3c(F)cccc3F)c(C(=O)O)s2)cc1 | 5.01 µM (active) | 
14 | O=C(O)c1cc(O)c2cccc(O)c2c1O[C@@H]1O[C@H](CO)[C@@H](O)[C@H](O)[C@H]1O |  | -6.37% [at 24.2 µM] (inactive)
15 | O=C(Nc1cccc(C(=O)OCc2cc(=O)n3nc(C4CC4)sc3n2)c1)c1ccc(F)cc1 |  | -8.64% (inactive)
16 | Cc1cc(CN2CCN(c3c(Br)cnc4nc(-c5ccc(N6CCN(C)CC6)cc5)[nH]c34)CC2)no1 | 10 µM (active) | 
17 | Cc1cc(OCCCc2c(C(=O)O)n(Cc3cccnc3)c3c(-c4c(COc5ccc(N6CCN([S+](C)(=O)[O-])CC6)cc5)nn(C)c4C)cccc23)cc(C)c1Cl | 14.1 µM (active) | 

Row | Compound | Potency | activity change, negative = cell loss
18 | O=C1c2c(O)ccc([N+](=O)[O-])c2C(=O)c2c([N+](=O)[O-])ccc(O)c21 | 39.8 µM (active) | 
19 | COc1ccc(C(=O)Nc2ccc(C(=O)OCc3cc(=O)n4nc(C(C)C)sc4n3)cc2)cc1 |  | -5.33% (inactive)
20 | Cc1ccc([C@@H]2CC=C(C(=O)O)[C@H](c3ccc(C(C)(C)C)cc3)N2S(=O)(=O)c2ccc(C)cc2)cc1 | 31.6 µM (active) | 
21 | COc1cccc(-n2nc(C(=O)O)cc2-c2ccc(C3CCCCC3)c(Cl)c2)c1 | 35.5 µM (active) | 
22 | CC(=O)Oc1cc2c(c(C)c1OC(C)=O)CC=C1[C@@]2(C)CC[C@@]2(C)[C@H]3C[C@](C)(C(=O)O)CC[C@]3(C)CC[C@]12C | 2.82 µM (active) | 
23 | COc1ccc(Cl)c(Nc2nc3ccccc3nc2NS(=O)(=O)c2cccc(NC(=O)C(C)(C)N)c2)c1 | 22.4 µM (active) | 
24 | CN(Cc1ccc(C(=O)O)cc1)c1ccc(OCc2c(-c3c(Cl)cccc3Cl)noc2C2CC2)nc1C(F)(F)F | 15.8 µM (active) | 
25 | CC(C)C[C@H](C(=O)O)c1cc(-c2ccc(C(F)(F)F)cc2)cc(-c2ccc(C(F)(F)F)cc2)c1 | 11.2 µM (active) | 
26 | O=C(Nc1cccc2c(=O)cc(-c3nn[nH]n3)oc12)c1ccc(OCCCCc2ccccc2)cc1 | 35.5 µM (active) | 
27 | CN(CC(=O)N(Cc1ccc(C2CCCCC2)cc1)c1ccc(C(=O)O)cc1)S(=O)(=O)c1c(F)c(F)c(F)c(F)c1F | 5.62 µM (active) | 
28 | CCOc1ccc(C(=O)Nc2cccc(C(=O)OCc3cc(=O)n4nc(C5CC5)sc4n3)c2)cc1 | 11.2 µM (active) | 
29 | O=C(NCc1ccc(Oc2ccccc2)cc1)c1nc(-c2cc(Br)c(O)c(Br)c2)no1 | 8.91 µM (active) | 
30 | N#CC(c1ccc(Cl)cc1)c1c(Cl)cc(-n2ncc(=O)[nH]c2=O)cc1Cl (stereo not drawn) | 25.1 µM (active) | 
31 | CC1CCN(C(c2ccc(F)cc2)c2ccc(C(C)C(=O)O)cc2-c2ccc(C(F)(F)F)cc2)CC1 (stereo not drawn) | 8.91 µM (active) | 
32 | CC(C)(C)c1ccc(S(=O)(=O)Nc2ccc(O)c(Sc3nc4ccccc4s3)c2)cc1 | 14.1 µM (active) | 
33 | Cc1c(Cl)cccc1NS(=O)(=O)c1ccc(NS(=O)(=O)c2ccc3c(c2)OCCO3)cc1 | 31.6 µM (active) | 
